# Experiments:
# Test in all cases: PBM binding z-score (relative to random genomic background probes); higher = stronger binding; sequences stand for … in GC…GCGATTGACAGCGTAGAATGAAGG
# [1] = tested on: FXR:RXRa (NR concentration 270 nM, RXRa partner concentration 90 nM)
# Method in brief: (§1)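 Binding z-scores take random background probes as their reference. They come from custom Agilent 4×180K protein-binding microarrays incubated 1 h with ligand-free nuclear receptor dimers, with antibodies against each partner (one per run) detecting binding. Scanned fluorescence was regression-normalized.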
# [2] = tested on: LXRa:RXRa (NR concentration 270 nM, RXRa partner concentration 90 nM)
# Method in brief: as §1
# [3] = tested on: LXRa homodimer (NR concentration 270 nM)
# Method in brief: as §1
# [4] = tested on: LXRb:RXRa (NR concentration 270 nM, RXRa partner concentration 90 nM)
# Method in brief: as §1
# [5] = tested on: LXRb homodimer (NR concentration 270 nM)
# Method in brief: as §1
# [6] = tested on: PPARa:RXRa (NR concentration 270 nM, RXRa partner concentration 90 nM)
# Method in brief: as §1
# [7] = tested on: PPARg:RXRa (NR concentration 180 nM, RXRa partner concentration 90 nM)
# Method in brief: as §1
# [8] = tested on: PPARg:RXRa 270nM:90nM, anti-RXR (NR concentration 270 nM, RXRa partner concentration 90 nM)
# Method in brief: as §1
# [9] = tested on: PPARg:RXRa 30nM:10nM, anti-RXR (NR concentration 30 nM, RXRa partner concentration 10 nM)
# Method in brief: as §1
# [10] = tested on: PPARg:RXRa 90nM:30nM, anti-RXR (NR concentration 90 nM, RXRa partner concentration 30 nM)
# Method in brief: as §1
# [11] = tested on: PPARg:RXRa DBDmut IVT, anti-RXR (DBD mutation: RXRa K156A/R161A, NR concentration 270 nM, RXRa partner concentration 90 nM)
# Method in brief: as §1
# [12] = tested on: PPARg:RXRa IVT, anti-PPARg (NR concentration 270 nM, RXRa partner concentration 90 nM)
# Method in brief: as §1
# [13] = tested on: PPARg DBDmut:RXRa IVT, anti-PPARg (DBD mutation: PPARg1 K132A/R137A, NR concentration 270 nM, RXRa partner concentration 90 nM)
# Method in brief: as §1
# [14] = tested on: PPARg DBDmut IVT, anti-PPARg (DBD mutation: PPARg1 K132A/R137A, NR concentration 270 nM)
# Method in brief: as §1
# [15] = tested on: PPARg homodimer (NR concentration 180 nM)
# Method in brief: as §1
# [16] = tested on: PXR:RXRa (NR concentration 270 nM, RXRa partner concentration 90 nM)
# Method in brief: as §1
# [17] = tested on: PXR homodimer (NR concentration 270 nM)
# Method in brief: as §1
# [18] = tested on: RARa:RXR (NR concentration 270 nM, RXRa partner concentration 90 nM)
# Method in brief: as §1
# [19] = tested on: RARa homodimer (NR concentration 270 nM)
# Method in brief: as §1
# [20] = tested on: RARb:RXRa (NR concentration 270 nM, RXRa partner concentration 90 nM)
# Method in brief: as §1
Sequence,PBM binding z-score [1],PBM binding z-score [2],PBM binding z-score [3],PBM binding z-score [4],PBM binding z-score [5],PBM binding z-score [6],PBM binding z-score [7],PBM binding z-score [8],PBM binding z-score [9],PBM binding z-score [10],PBM binding z-score [11],PBM binding z-score [12],PBM binding z-score [13],PBM binding z-score [14],PBM binding z-score [15],PBM binding z-score [16],PBM binding z-score [17],PBM binding z-score [18],PBM binding z-score [19],PBM binding z-score [20]
GCAGACAGGTGAAACGCAGGTAACTCAAGGTGGC,-0.175,0.4,-0.42,-0.165,-1.28,0.892,0.604,-0.0904,-0.0664,-0.118,1.07,0.401,-0.233,-0.299,-0.279,-0.0534,-0.612,0.593,-0.358,0.608
ACTGGTTGGTCAGCTGAGGTCACACACAATTCGG,3.86,3.31,2.58,3.6,0.876,3.6,1.53,2.1,0.448,1.43,0.671,2.22,1.22,0.402,3.12,5.37,2.47,4.61,1.92,3.73
CTACCAAGGTGAACAAGGTCCTTGATTACTATTC,0.682,0.376,-0.214,0.744,-0.587,1.57,0.578,0.855,-0.122,0.296,2.33,2.45,0.391,-0.0815,0.182,0.728,0.218,0.944,-0.035,1.64
CGAACTAGGTCATCAAGGACAGTGAATACATTGA,3.45,2.23,0.477,1.76,-0.245,4.53,7.15,6.3,3.43,5.6,8.23,8.64,1.85,1.55,1.45,2,1.45,2.13,0.127,3.88
ATCTCTAGGTAAAGTTCAATGAAAGATCGATAGA,2.28,3.13,2.86,2.25,1.31,3.32,4.11,5.15,3.34,4.82,2.42,3.05,1.44,1.47,1.79,3.02,2.63,1.92,2.05,3.19
CCTAGCAGGCTAGGGTCACTCAAGCATTTCGCTT,2.86,2.4,-0.638,2.55,-0.881,3.67,0.643,1.87,-0.254,0.841,0.26,0.393,-1.9,-1.59,1.58,3.3,-0.41,4.27,-0.0687,2.89
CCTCGGAGGACAAAAGGAGGTCAGAGCTGCCAGA,1.18,2.12,1.26,1.34,-0.602,2.71,0.706,1.21,-0.33,0.651,0.965,1.96,-1.11,-2.13,1.84,2.15,0.144,2.45,0.515,2.39
TCTTGTAGATCAAAGGTTAAGAAGGCCGAAGCCT,1.58,2.1,-0.0136,1.83,-0.281,4.6,8.22,8.32,9.13,9.04,2.13,4.06,0.462,0.582,0.29,2.19,0.104,3.33,-0.0225,1.98
CAAACTAGGTCAAGGTCAAACTCGGTTTGTGCCA,7.27,5.63,4.45,4.69,1.71,6.2,9.59,7.65,6.72,7.91,7.83,8.72,1.79,1.1,2.32,5.44,2.6,5.03,1.19,5.27
GCTTGTAGATCAACGTTAAGAAAGACTAAGCTAA,-0.519,-0.395,-0.371,-0.448,-0.769,-0.124,0.13,-0.0429,-0.364,-0.214,1.51,0.269,0.342,0.507,-0.243,-0.51,-0.226,-0.0818,-0.208,-0.508
ATCTCTAGATAACCAAGTTCAGTGAATGCCGAAC,0.0637,0.348,0.591,0.348,0.0515,-0.00769,0.236,-0.141,0.124,-0.0247,-0.316,0.0781,0.627,0.782,0.44,1.1,1.09,0.424,0.885,0.556
TCGAGTAGGTTAGTCGGGGCCTTCAGCCAACATA,-0.352,-0.131,-0.672,0.0154,-1.21,0.259,-0.8,0.291,0.448,0.62,1.83,1.08,-1.4,-0.48,-0.555,-0.49,-0.597,-0.0225,-1.38,0.0952
GGTGCTAGGTCAACTGATGGTCAGCTAAAGCTCG,4.46,3.2,0.481,2.17,0.109,3.84,3.55,3.81,0.998,2.53,4.51,4.91,-0.202,-0.913,3.45,1.84,0.142,3.25,0.466,4.43
